Assay outcomes (PubChem)
Sm TGR block: blocks Schistosoma mansoni thioredoxin glutathione reductase. Potency, µM (doses to about 114 µM), for the others: top-dose activity change, negative = inhibition, usual class: inhibitors. 360,000 tested, 3% active. purified TGR, DTNB reduction, TNB absorbance 405 nm. Q962Y6; active means well fitted inhibition curve with a large enough effect; inconclusive means small, poorly fitted or top-dose-only effect; inactive means no such curve, though single readings can be large or run the other way; further: nearly all actives have a fitted effect of over 60% in size
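First, TGR (20 nM dispensed) and NADPH were mixed with compound. Second, a 15 min room-temperature incubation followed. Third, further NADPH and then DTNB were added to start the reaction. Finally, TNB absorbance was monitored kinetically.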
Marburg entry inh: inhibitors of Marburg virus binding or cell entry. Potency, µM (series often up to 37.8 µM), inactives show at the highest dose activity change, negative = inhibition, most hits filed as inhibitors. 300,000 tested, 1.8% active. AID 540276. Marburg virus pseudotyped entry inhibition, cell reporter; calls by dose curve; tested in HEK293 cells
FMDV inh: antivirals against foot and mouth disease virus; 410,000 tested, 1.2% active; AID 1159524; FMDV antiviral cell-based qHTS; Potency, µM (top dose mostly 57.9 µM), without a hit: at the highest dose activity change, negative = inhibition, actives largely listed as inhibitors; calls by dose curve; tested in HEK293T cells; further: read-out not given here; nearly all actives have a fitted effect of over 45% in size
VACV Venus inh: inhibitors of vaccinia virus (Venus reporter); Potency, µM (highest dose often 36.5 µM), inactives show top-dose activity change, negative = inhibition, actives largely listed as inhibitors; 330,000 tested, 0.46% active; Vaccinia virus Venus reporter expression, fluorescence; calls by dose curve; tested in A549 cells; further: nearly all actives have a fitted effect of over 30% in size
VACV mCherry inh: vaccinia inhibition (mCherry reporter); Vaccinia virus mCherry reporter infection, fluorescence; Potency, µM (highest dose often 36.5 µM), for inactives: top-dose activity change, negative = inhibition, most hits filed as inhibitors; 310,000 tested, 0.63% active; AID 720579; calls by dose curve; tested in A549 cells; further: nearly all actives have a fitted effect of over 35% in size
Lassa entry inh: Lassa virus entry inhibition; 300,000 tested, 1.2% active; Potency, µM (series often up to 37.9 µM), for inactives: top-dose activity change, negative = inhibition, usual class: inhibitors; Lassa virus pseudotype entry inhibition, cell reporter; AID 540256; calls by dose curve; tested in HEK293 cells; further: nearly all actives have a fitted effect of over 50% in size
Numbers without * were called inactive; i = inactive; ? = inconclusive; · = no result given; [ ] = remark or other dose. This is a sample that favours compounds with a hit; in the whole collection about 5.4% have one here. On the % scale 0 is the no-effect control and ±100 the full control effect; potency means the concentration at half of the fitted maximal effect.

SMILES	Sm TGR block	Marburg entry inh	FMDV inh	VACV Venus inh	VACV mCherry inh	Lassa entry inh
CCOC(=O)CNC(c1ccccc1)c1cc(Br)ccc1NC(=O)c1cccc(Cl)c1 (stereo not drawn)	0%	·	-11%	10%	-2%	?
COc1ccccc1C(=O)/C=C/c1ccc(N2CCCCC2)c([N+](=O)[O-])c1	-11%	?	35µM*	?	?	?
COc1ccc(C2=Nc3cccc4cccc(c34)N2)cc1	50µM*	21%	·	1%	-8%	7%
CC(C)N1CCc2c(sc(NC(=O)C3CCCCC3)c2C(N)=O)C1	4%	·	?	13µM*	?	·
CCOCCCNC(=O)/C(C#N)=C/c1ccc(-c2ccc(S(=O)(=O)N3CCOCC3)cc2)o1	?	?	-11%	-15%	i	?
O=C(Nc1ccc(Br)cc1F)N1CCC2(CC1)Oc1ccccc1C(=O)N2Cc1ccccc1F	6%	0%[46.1 µM]	-8%	-9%	-18%	·
O=c1oc2ccccc2cc1-c1cn2cc(Cc3ccc(Cl)cc3)sc2n1	-10%	-23%[46.1 µM]	58%	-22%	-26%	?
COc1cc2cc(CN(Cc3nnnn3C3CCCC3)C3CCCC3)c(=O)[nH]c2cc1OC	-14%	·	·	·	·	·
COc1ccc(-c2csc(NC(=O)CSCC(=O)Nc3cc(C)on3)n2)cc1OC	-8%	?	-29%	-9%	-12%	?
C[n+]1cn(CC(O)COCc2ccccc2)c2ccccc21 (stereo not drawn)	4%	4%	-7%	-20%	-28%	11%
CCn1c(SCC(=O)N2c3ccccc3Sc3ccccc32)nnc1-c1ccco1	14µM*	?	·	-26%	-9%	-14%
CC(=O)Oc1ccc(N2C(=O)CC(N3CCOCC3)C2=O)cc1 (stereo not drawn)	22µM*	0%	-4%	-5%	·	23%
C[C@H](NC(=O)c1ncn2c1c(=O)[nH]c1ccc(Br)cc12)c1ccccc1	·	·	?	13µM*	?	·
Cn1nnnc1SCC1=C(C(=O)O)N2C(=O)[C@@H](NC(=O)[C@H](O)c3ccccc3)[C@H]2SC1	-16%	-2%	?	-7%	-10%	5%
Cc1ccc(CN2CCc3nc(N4CCN(C)CC4)ncc3C2)s1	18%	·	-11%	2%	1%	2%[46.1 µM]
C=CCN1C(=O)C(Cc2ccc(Br)cc2)S/C1=N\N=C\c1ccco1 (stereo not drawn)	?	-42%	12%	-11%	-9%	-15%
Cc1ccc(-c2cn(-c3ccccc3)c3[n+]2CCCS3)cc1	2%	?	10µM*	?	·	?
O=C(NCc1ccccc1)c1cccc(COc2ccc3c(c2)CCC3)c1	7%	?	-10%	-7%	-15%	?
CC(C)c1ccc(/C=C/C(=O)NCCCc2ccccc2)cc1	-4%	5%	-9%	-7%	-15%	9%
CCOC(=O)C1CCN(C(=O)c2nn(-c3ccc(C)cc3)c(=O)n(C)c2=O)CC1	1%	·	-3%	-12%	-6%	?
N#CC1=C(N)C(C#N)(C#N)[C@H](c2ccoc2)[C@H]2CN(Cc3ccccc3)CC=C12	?	6.3µM*	?	?	·	-17%
Cc1cc(-c2ccc(C)c(S(=O)(=O)N(C)c3ccc(C)c(C)c3)c2)on1	6%	·	40µM*	-16%	-11%	-23%[46.1 µM]
COc1ccccc1N1CCN(C(CNC(=O)C(=O)NCCc2ccccc2)c2cccnc2)CC1 (stereo not drawn)	2%	·	25µM*	-30%	-30%	-28%[46.1 µM]
COC(=O)c1c(NC(=O)CCc2ccc(C)o2)sc(C)c1C	40µM*	-14%	-10%	4%	·	-8%
CCOC(=O)c1ccc(N2C(=O)c3n[nH]c(C)c3C2c2ccc(O)cc2)cc1 (stereo not drawn)	35µM*	4%	-18%	·	·	-12%
SMILES	Sm TGR block	Marburg entry inh	FMDV inh	VACV Venus inh	VACV mCherry inh	Lassa entry inh
Cc1ccc(C(=O)Nc2cccc(C(=O)O)c2)cc1	0%	?	2µM*	·	·	5.8µM*
CCCOc1ccc(C2c3c(oc4ccccc4c3=O)C(=O)N2CCCN2CCOCC2)cc1 (stereo not drawn)	35µM*	-10%	·	-2%	-17%	-22%
N#Cc1c(SCC(=O)Nc2nc3ccccc3s2)sc2c(O)cc(=O)[nH]c12	-36%	·	5%	·	·	·
COc1ccccc1NC(=O)c1nn(C)c2c1CS(=O)(=O)c1ccccc1-2	2%	·	-14%	-19%	-17%	-11%[46.1 µM]
COc1ccccc1NC(=O)C(CC=C(Cl)Cl)C(C)=O (stereo not drawn)	35µM*	0%	-14%	-7%	-12%	-19%
Cc1sc(NC(=O)c2ccco2)c(C(c2cccnc2)N2CCC(C)CC2)c1C (stereo not drawn)	18µM*	?	18µM*	·	·	21µM*
CN1c2ccccc2C(C)(C)C12CC(CCl)=NO2 (stereo not drawn)	40µM*	-5%	?	-13%	-13%	?
C#CCNC(=O)C1=C[C@@H](C2CCCCC2)[C@H](CCCO)[C@@H](OCC)O1	40µM*	·	-23%	-16%	-3%	·
CCc1c(C)sc(NC(=O)c2cccs2)c1C(=O)OC(C)C	0%	9.2µM*	·	-21%	-27%	?
Cc1cccc(NC(=O)Cn2nc(-c3ccccc3)c3cnc4ccccc4c32)c1	-2%	·	-10%	-5%	-12%	-11%[46.1 µM]
CC1CC(C)CN(C(=O)Cn2c(=O)n(CCCCC(=O)NC3CCCC3)c(=O)c3ccccc32)C1 (stereo not drawn)	28µM*	-8%[46.1 µM]	-21%	-18%	·	9%
Cc1nn(-c2ccccc2)c(C)c1/C=N/NC(=O)c1cc(-c2ccc(Br)s2)[nH]n1	2%	7.3µM*	-16%	·	·	6.5µM*
CCOC(=O)CSc1nc2cc3c(cc2c(=O)n1CCCC(=O)NCc1ccc2c(c1)OCO2)OCO3	1%	·	-10%	-12%	-13%	17%[46.1 µM]
COc1cc(OC)cc(C(=O)Nc2ccc3nc4n(c(=O)c3c2)CCCC4)c1	-14%	·	34%	·	·	·
O=C(O)CC12CC3CC(C1)CC(n1ncc(NCc4ccccc4Cl)c(Cl)c1=O)(C3)C2	-5%	·	-3%	·	·	·
Oc1ccc(C2CNCc3sccc32)cc1O (stereo not drawn)	35µM*	?	-17%	-19%	-2%	8%
CSc1ncccc1C(=O)NC1CCCc2c1cnn2-c1ccc(C)c(C)c1 (stereo not drawn)	-22%	?	28µM*	-15%	-22%	0%
O=S(=O)(NC(=S)NC1CCCCC1)c1ccc(Br)cc1	22µM*	7%[46.1 µM]	10%	-3%	-6%	8%
COc1ccc(N2CCN(c3oc(/C=C/c4ccccc4OC)nc3C#N)CC2)cc1	1%	11%[46.1 µM]	-17%	-4%	-8%	16%[46.1 µM]
CCCCS(=O)(=O)CC(O)CSc1nc(-c2ccc(C)cc2)cc(-c2ccccc2)c1C#N (stereo not drawn)	-1%	·	-8%	-16%	i	?
Oc1cc2c(cc1CN1CCN(c3ncccn3)CC1)OCO2	1µM*	3%[46.1 µM]	0%	-1%	-5%	19%[46.1 µM]
COC(=O)c1nc(NC(C)=O)n[nH]1	1%	-7%	·	·	·	·
CN(CCCc1cnc[nH]1)C(=S)NCCCN(Cc1ccc(Cl)cc1)c1ccc(Br)cn1	·	·	·	-18%	5%	·
Cc1nc2ccccn2c(=O)c1NC(=O)c1ccc(C(F)(F)F)cc1	3%	·	15%	-10%	-19%	17%[46.1 µM]
CCCc1cc(C(=O)Nc2c(C)nn(Cc3c(Cl)cccc3Cl)c2C)no1	9%	?	-15%	0%	-7%	4µM*
COc1cc(NC(=S)Nc2cccnc2)cc(OC)c1	45µM*	3%	-8%	1%	-13%	10%
CC(C)(C)c1ccc(O[C@@H]2[C@H](O)CO[C@H]2C=CC#Cc2ccccc2)cc1	·	-16%[14.2 µM]	·	·	·	·
